From PubChem BioAssay (NCI)
This is part of a sample that, as a whole, favours compounds with a hit. Of some 83,000 tested, about 20% had one in any assay.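 Results are percent growth after 48 hours of single-concentration exposure. 100 means growth as in untreated cells, lower positive values show inhibition; negative values down to -100 show cell death.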 Activity calls are given as the source filed them. How the source made its calls: active means growth percent below 10; inactive means the rest.

Key:
Test in all cases: NCI-60 one-dose screen, 48 h (100 = growth as untreated, 0 = no growth, -100 = all killed)
Settings in all cases: 10 µM unless noted
NCI-H23 lung = test system: NCI-H23 lung
NCI-H226 lung = test system: NCI-H226 lung
NCI-H322M lung = test system: NCI-H322M lung
HOP-62 NSCLC = test system: HOP-62 NSCLC
NCI-H460 lung = test system: NCI-H460 lung
HOP-92 NSCLC = test system: HOP-92 NSCLC
NCI-H522 lung = test system: NCI-H522 lung
A549/ATCC NSCLC = test system: A549/ATCC NSCLC
786-0 renal = test system: 786-0 renal
COLO 205 colon = test system: COLO 205 colon
DU-145 prostate = test system: DU-145 prostate
MALME-3M melanoma = test system: MALME-3M melanoma
MDA-MB-231 breast = test system: MDA-MB-231 breast
RXF 393 renal = test system: RXF 393 renal
SF-268 CNS = test system: SF-268 CNS
SF-295 CNS = test system: SF-295 CNS
SF-539 CNS = test system: SF-539 CNS
UACC-257 melanoma = test system: UACC-257 melanoma
M14 melanoma = test system: M14 melanoma
K-562 leukemia = test system: K-562 leukemia

Measured: growth

Nc1nc(SN=Nc2ccc(S(N)(=O)=O)cc2)c2[nH]cnc2n1
active: NCI-H23 lung 8.88% | NCI-H460 lung 4.68% | HOP-92 NSCLC -6.95% | NCI-H522 lung -9.91% | COLO 205 colon -30.6% | RXF 393 renal -6.34% | UACC-257 melanoma 8.28%
inactive: NCI-H226 lung 37.3% | NCI-H322M lung 56.4% | HOP-62 NSCLC 19.8% | A549/ATCC NSCLC 24.1% | 786-0 renal 15.7% | DU-145 prostate 15% | MALME-3M melanoma 24.6% | MDA-MB-231 breast 16.9% | SF-268 CNS 19.8% | SF-295 CNS 12.6% | SF-539 CNS 14.9% | M14 melanoma 11.1%

COc1cc(/C=C2\C(=O)N(Cc3ccc(Cl)cc3)c3ccccc32)cc(OC)c1OC
inactive: NCI-H23 lung 34.4% | NCI-H226 lung 46.7% | NCI-H322M lung 66.9% | HOP-62 NSCLC 55.9% | NCI-H460 lung 25.2% | HOP-92 NSCLC 44% | NCI-H522 lung 11.4% | 786-0 renal 32.7% | COLO 205 colon 48% | MALME-3M melanoma 65.5% | MDA-MB-231 breast 23.3% | SF-268 CNS 10.9% | SF-295 CNS 40.9% | SF-539 CNS 23.3% | UACC-257 melanoma 21.9% | M14 melanoma 37.7%
active: A549/ATCC NSCLC 9.8% | DU-145 prostate -39.1% | K-562 leukemia 8.83%

FC(F)(F)c1cccc(Oc2ccc(Nc3ncnc4ccc(OCCCN5CCOCC5)cc34)cc2Cl)c1
inactive: NCI-H23 lung 76.1% | NCI-H226 lung 84.7% | NCI-H322M lung 37.5% | HOP-62 NSCLC 62.3% | NCI-H460 lung 14.2% | HOP-92 NSCLC 41.5% | NCI-H522 lung 35.1% | A549/ATCC NSCLC 49.4% | 786-0 renal 44.6% | COLO 205 colon 47% | DU-145 prostate 43% | MDA-MB-231 breast 22.4% | SF-268 CNS 55.6% | SF-295 CNS 25.7% | SF-539 CNS 60.8% | UACC-257 melanoma 40.1%
active: K-562 leukemia 1.77% | MALME-3M melanoma -4.17% | M14 melanoma -36%

O=S(=O)(c1ccccc1)N1CCCc2ccccc21
inactive: NCI-H23 lung 102% | NCI-H226 lung 104% | NCI-H322M lung 99% | HOP-62 NSCLC 94.2% | NCI-H460 lung 107% | HOP-92 NSCLC 88.5% | NCI-H522 lung 82.2% | A549/ATCC NSCLC 91.4% | 786-0 renal 102% | COLO 205 colon 112% | DU-145 prostate 112% | K-562 leukemia 97% | MALME-3M melanoma 93.6% | MDA-MB-231 breast 98.8% | SF-268 CNS 95.5% | SF-295 CNS 98.5% | SF-539 CNS 102% | UACC-257 melanoma 96.3% | M14 melanoma 102%

Clc1cc(Cl)cc(N2N=C(c3cccc(Nc4ccncc4)c3)CC2c2ccc3c(c2)OCO3)c1 (stereo not given)
inactive: NCI-H23 lung 80.1% | NCI-H226 lung 83.9% | NCI-H322M lung 68.3% | HOP-92 NSCLC 57.9% | A549/ATCC NSCLC 15.2% | 786-0 renal 91.7% | DU-145 prostate 28.9% | MDA-MB-231 breast 33.1% | SF-268 CNS 72.1% | SF-295 CNS 40.7% | SF-539 CNS 83.3% | UACC-257 melanoma 51.2% | M14 melanoma 85.3%
active: HOP-62 NSCLC -31.2% | NCI-H460 lung -90.2% | NCI-H522 lung -5.89% | COLO 205 colon -47.5% | K-562 leukemia 3.33% | MALME-3M melanoma -40.2%

CC(=O)N1N=C(c2cccc(Nc3ccncc3)c2)CC1c1ccc2c(c1)OCO2 (stereo not given)
active: 786-0 renal -93.4% | M14 melanoma -69.4%
inactive: NCI-H23 lung 87.4% | NCI-H226 lung 94.6% | NCI-H322M lung 105% | HOP-62 NSCLC 89.4% | NCI-H460 lung 101% | HOP-92 NSCLC 72.1% | NCI-H522 lung 96.5% | A549/ATCC NSCLC 93.9% | COLO 205 colon 84.3% | DU-145 prostate 104% | K-562 leukemia 27.4% | MALME-3M melanoma 74.9% | MDA-MB-231 breast 86.9% | SF-268 CNS 91.8% | SF-295 CNS 89.9% | SF-539 CNS 77.9% | UACC-257 melanoma 100%

CCC(=O)c1ccc(O)c(OC)c1
active: 786-0 renal 4.29%
inactive: NCI-H23 lung 96.1% | NCI-H226 lung 72.4% | NCI-H322M lung 106% | HOP-62 NSCLC 104% | NCI-H460 lung 104% | HOP-92 NSCLC 82.6% | NCI-H522 lung 88.2% | A549/ATCC NSCLC 86.5% | COLO 205 colon 120% | DU-145 prostate 113% | MALME-3M melanoma 104% | MDA-MB-231 breast 92% | RXF 393 renal 111% | SF-268 CNS 104% | SF-295 CNS 105% | SF-539 CNS 111% | UACC-257 melanoma 85.7%

Cc1cccc(Oc2ccc(Nc3ncnc4ccc(NC(=O)CNCCO)cc34)cc2Cl)c1
inactive: NCI-H23 lung 85.1% | NCI-H226 lung 96.7% | NCI-H322M lung 18.9% | HOP-62 NSCLC 78.2% | NCI-H460 lung 39.2% | HOP-92 NSCLC 30.4% | NCI-H522 lung 31.6% | A549/ATCC NSCLC 52.8% | 786-0 renal 55.7% | COLO 205 colon 56.2% | DU-145 prostate 44.3% | K-562 leukemia 13.5% | MALME-3M melanoma 70.5% | MDA-MB-231 breast 74.3% | SF-268 CNS 61.7% | SF-295 CNS 79.9% | SF-539 CNS 64.6% | UACC-257 melanoma 93.4% | M14 melanoma 74.3%

Clc1nc(Nc2ccccc2)nc(Nc2ccccc2)n1
inactive: NCI-H23 lung 103% | NCI-H226 lung 91.2% | NCI-H322M lung 96.3% | HOP-62 NSCLC 81.5% | NCI-H460 lung 109% | HOP-92 NSCLC 77.9% | NCI-H522 lung 83.8% | A549/ATCC NSCLC 104% | 786-0 renal 84.4% | COLO 205 colon 108% | DU-145 prostate 101% | MALME-3M melanoma 111% | MDA-MB-231 breast 88.8% | RXF 393 renal 117% | SF-268 CNS 103% | SF-295 CNS 100% | SF-539 CNS 100% | UACC-257 melanoma 130% | M14 melanoma 118%
